The record followed here is PubChem BioAssay (NCATS).

Records with an inconclusive call do not appear. The source made the active and inactive calls. The call rests on the fitted dose curve; in most records, active means well fitted curve in the direction sought with a large enough effect; inconclusive means small, poorly fitted or top-dose-only effect, or another doubt; inactive means no such curve, though single readings can be large; an effect the other way counts as inactive or inconclusive.

Test [1] deals with Zika virus NS2B-NS3 protease (linked construct). The test can be described thus: Primary screen NINDS Rhodamine qHTS for Zika virus inhibitors (AID 1347160). Further: nearly all actives have a fitted effect of over 55% in size. Further: potency means the concentration at half of the fitted maximal effect. Summed up: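 Purified NS2B-NS3 protease with the NS2B hydrophilic domain joined by a flexible linker (25 nM) in 10 mM Tris-HCl pH 8.0, 0.01% Tween 20, preincubated 15 min at RT with compound; Rhodamine110 peptide substrate 1.5 µM; fluorescence change over 15 min; 4-parameter Hill fit.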
A general note: qHTS replaces the single test concentration by a dilution series.

For test [2], the target named is Calcium and integrin-binding protein 1 (Homo sapiens) (UniProt Q99828). Nature of the test: Primary qHTS for Identification of Calcium Integrin Binding Protein 1 (CIB1) Competitor (AID 1508620).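 Further: GST tagged CIB1 binding a fluorescein labelled alphaIIb integrin peptide tracer; top concentration of the series differs between compounds.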 Summed up:
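Fluorescence polarization competition: CIB1-GST (1 uM final) preincubated with compound 15 min at room temperature, then FITC-labeled alphaIIb peptide (100 nM final) added for another 15 min. Polarization read at Ex 480/Em 540.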

Test [3] can be described thus: Primary qHTS for inhibitors of nuclear receptor binding SET domain protein 2 (NSD2) in an isogenic RCH-ACV NSD2 p.E1099K mutant (9B) (AID 1645876). Further: potency means the concentration at half of the fitted maximal effect; nearly all actives have a fitted effect of over 70% in size.
Test [4] in a line: Primary qHTS for inhibitors of nuclear receptor binding SET domain protein 2 (NSD2) in an RCH-ACV wild type WT cells (2C) (AID 1645877). Further: potency means the concentration at half of the fitted maximal effect; nearly all actives have a fitted effect of over 70% in size.
Test [5] has as its target Phospholipid hydroperoxide glutathione peroxidase GPX4 (Homo sapiens) (UniProt P36969). The test can be described thus: Primary qHTS Assay for Inhibitors of Recombinant Selenoprotein Glutathione Peroxidase 4 (GPX4) (AID 1845192). Further: nearly all actives have a fitted effect of over 65% in size. Particulars: outcome: dose series up to 50 µM unless noted. In short, it runs like this: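 GR-coupled readout: 100 nM GR, 1 mM GSH, 0.5 mM NADPH; NADPH fluorescence (ex 340/em 450 nm) read at t=0 and after 15 min RT. GPX4 200 nM, preincubated 30 min with compound; substrate 0.5 mM CHP.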

Test [6] concerns the target Luciferin 4-monooxygenase (Photinus pyralis) (UniProt P08659). Nature of the test: Primary firefly luciferase (FLuc) qHTS assay for identification of artifact compounds. (AID 1845220). Further: nearly all actives have a fitted effect of over 60% in size. Further: potency means the concentration at half of the fitted maximal effect. Summed up:
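qHTS, 15 min compound preincubation with substrate (10 uM luciferin, 10 uM ATP) at RT, then 10 nM FLuc; 5 min; luminescence; % inhibition vs no-enzyme/DMSO controls, 4-parameter Hill fit.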

A short description of test [7]: Primary fluorescence-based thiol-reactive (MSTI) qHTS assay for identification of artifact compounds. (AID 1845221).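 Further: thiol-reactive compounds lower the probe fluorescence signal; nearly all actives have a fitted effect of over 65% in size.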 Summed up:
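qHTS titration of compound; 4 uM MSTI, PBS pH 7.4, 2% DMSO; 1 h RT, dark; fluorescence 525/598 nm; normalized to Acetyl-MSTI and MSTI; 4-parameter Hill fit.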

Test [8] relates to Nanoluciferase (engineered Oplophorus gracilirostris luciferase). Nature of the test: Primary Nanoluciferase (NLuc) qHTS assay for identification of artifact compounds. (AID 1845222). Summed up: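 Luminescence read-out of secreted NLuc in S16 cell conditioned medium (1:55); compounds tested with 15 min RT preincubation, then Nano-Glo substrate 1:100, 5 min. % inhibition vs no-enzyme and DMSO controls, 4-parameter Hill fit.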

Test [9] in a line: Primary redox qHTS assay for identification of artifact compounds. (AID 1845223). In short, it runs like this: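 Amplex Red (25 uM) and HRP (250 mU/mL) in HBSS, with compounds for 15 min, then 250 uM DTT for 30 min, room temperature, dark. Fluorescence 525/598 nm read; normalized to DMSO and 10 uM DA3003; Hill fit.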
A further test deals with C33A. The test can be described thus: Primary qHTS to identify gynecologic anti-cancer compounds using libraries of approved drugs and bioactive compounds (AID 1345084). Further: nearly all actives have a fitted effect of over 55% in size. Further: potency means the concentration at half of the fitted maximal effect. Particulars: Gynecologic cancer cell panel viability, ATPlite luminescence, 48 h; series mostly up to 57.5 µM. Summed up: (§1)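 Cells, 1,000 per well, were allowed to settle for 16 h at 37 C before compound addition. Five concentrations were tested for 48 h, and viability was read by ATPlite luminescence after 15 min at room temperature.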

The test system of the next test is CAOV3. The description is as above. Particulars: Gynecologic cancer cell panel viability, ATPlite luminescence, 48 h; series mostly up to 57.5 µM. In short, it runs like this: as §1
(In general: ATP-based viability assays read luminescence as a measure of living cells.)

The subject of a further test is CASKI. Described as above. The conditions noted are these: Gynecologic cancer cell panel viability, ATPlite luminescence, 48 h; series mostly up to 57.5 µM. In short, it runs like this:
as §1

The subject of another test is Es-2. The test is described as above. The conditions noted are these: Gynecologic cancer cell panel viability, ATPlite luminescence, 48 h; series mostly up to 57.5 µM. In short, it runs like this:
as §1

A further test relates to HeLa. The test is described as above. The conditions noted are these: Gynecologic cancer cell panel viability, ATPlite luminescence, 48 h; series mostly up to 57.5 µM. Summed up: as §1
A further test has as its system Hek293T. Described as above. The conditions noted are these: Gynecologic cancer cell panel viability, ATPlite luminescence, 48 h, control line for the selectivity index; series mostly up to 57.5 µM. Summed up:
as §1

The next test relates to JEG-3. Described as above. The conditions noted are these: Gynecologic cancer cell panel viability, ATPlite luminescence, 48 h; series mostly up to 57.5 µM. In short, it runs like this:
as §1

The next test deals with Tov-21-G. Described as above. The conditions noted are these: Gynecologic cancer cell panel viability, ATPlite luminescence, 48 h; series mostly up to 57.5 µM. Summed up: as §1
The test system of another test is Tov112D. Described as above. The conditions noted are these: Gynecologic cancer cell panel viability, ATPlite luminescence, 48 h; series mostly up to 57.5 µM. In short, it runs like this:
as §1

For test [10], the target named is Glutathione peroxidase 1 (Homo sapiens) (UniProt P07203). The test can be described thus: Primary qHTS Assay for Inhibitors of Recombinant Selenoprotein Glutathione Peroxidase 1 (GPX1) (AID 1845191). Further: nearly all actives have a fitted effect of over 65% in size. In short, it runs like this:
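Recombinant GPX1 (10 nM final) was preincubated with compound for 30 min at room temperature, then reacted with 1 mM GSH, 0.5 mM CHP, 0.5 mM NADPH and 100 nM glutathione reductase; NADPH fluorescence (340/450 nm) was read at 0 and 15 min.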

For the next test, the system named is OV90. Nature of the test: Primary qHTS to identify gynecologic anti-cancer compounds using libraries of approved drugs and bioactive compounds (AID 1345084). Further: nearly all actives have a fitted effect of over 55% in size. Further: potency means the concentration at half of the fitted maximal effect. The conditions noted are these: Gynecologic cancer cell panel viability, ATPlite luminescence, 48 h; series mostly up to 57.5 µM. Summed up: as §1

Chain of Phospholipid hydroperoxide glutathione peroxidase GPX4 (Homo sapiens) (P36969 whole entry, looked up): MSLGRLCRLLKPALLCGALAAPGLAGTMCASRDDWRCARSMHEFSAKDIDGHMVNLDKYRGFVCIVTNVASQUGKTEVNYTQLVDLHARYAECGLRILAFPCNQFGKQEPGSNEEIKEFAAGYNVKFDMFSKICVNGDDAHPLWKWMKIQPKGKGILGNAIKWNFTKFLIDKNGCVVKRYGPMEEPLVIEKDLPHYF
Chain of Calcium and integrin-binding protein 1 (Homo sapiens) (Q99828 whole entry, looked up): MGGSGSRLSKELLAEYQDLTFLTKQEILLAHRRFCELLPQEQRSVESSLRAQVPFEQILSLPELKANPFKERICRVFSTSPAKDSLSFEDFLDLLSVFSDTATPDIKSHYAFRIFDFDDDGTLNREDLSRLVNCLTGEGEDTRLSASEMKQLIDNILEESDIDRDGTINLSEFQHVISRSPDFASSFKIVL
Chain of Glutathione peroxidase 1 (Homo sapiens) (P07203 whole entry, looked up): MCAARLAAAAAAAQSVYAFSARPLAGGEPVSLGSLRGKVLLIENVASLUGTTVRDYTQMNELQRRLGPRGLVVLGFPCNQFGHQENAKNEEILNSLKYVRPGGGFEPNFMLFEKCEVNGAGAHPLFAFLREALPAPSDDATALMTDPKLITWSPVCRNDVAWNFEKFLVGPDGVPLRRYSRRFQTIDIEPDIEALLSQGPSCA

Consider `CN(C)CCCNc1nc(CN2CCN(C(c3ccc(Cl)cc3)c3ccc(Cl)cc3)CC2)nc2ccccc12`, for which the Potency entry in [1], in [5], in test [6], in test [7], in [8] and in [9] was “inactive” throughout. For the same compound, the Potency entry in the test with C33A, in the test with CAOV3, in the test with CASKI, in the test with Es-2, in the test on HeLa and in the test with Hek293T was “inactive” in each case. In addition, the Potency entry in the test on JEG-3, in the test with Tov-21-G and with Tov112D was “inactive” each time. In addition, the result in test [2] was inactive. The figures for the Potency in test [3] and in test [4] were 9.16 µM (active) and 7.28 µM (active), respectively.
Consider `CC(=O)N1c2ccc(-c3ccc(C(=O)O)cc3)cc2C(Nc2ccc(Cl)cc2)CC1C` (centres undefined), for which the Potency in test [1] is 8.91 µM (active); in test [3] it was 0.0325 µM (active); in test [4], 0.0205 µM (active); in the test on Tov-21-G, 2.24 µM (active). In addition, the outcome in test [2] was inactive. Moreover, the Potency result (in [6]; in test [7]; in test [8]; in the test on C33A; in the test on CAOV3; with Hek293T) was “inactive” in each case.
For the compound `c1ccc(-c2cnc(Nc3ccc(OCCN4CCCC4)cc3)s2)cc1`, the Potency result (in [1]; in [10]; in test [5]; in test [8]; in [9]; with C33A) was “inactive” throughout. For the same compound, the Potency entry in the test with CAOV3, with CASKI, in the test with Es-2, with HeLa, with Hek293T and in the test on JEG-3 was “inactive” each time. In addition, the Potency result with Tov112D is “inactive”. Besides, the Potency in test [3] is 9.16 µM (active); in test [4] it was 9.16 µM (active); in [6], 23.9 µM (active).
As to `CCN(CC)Cc1cccc(/C=C/c2nc3ccc(F)cc3c(=O)n2-c2ccccc2Cl)n1`, the Potency entry in test [1], in test [5], in test [6], in test [7], in test [8] and in [9] was “inactive” each time. The Potency result in the test with C33A, in the test with CAOV3, in the test with CASKI, with Es-2, with HeLa and in the test on Hek293T was “inactive” throughout. In the test on JEG-3, the Potency result was “inactive”. Besides, the outcome in test [2] was inactive. Besides, the Potency was 14.5 µM (active) in test [3] and 12.9 µM (active) in [4].
As to `COc1cccc(NC[C@@H](O)Cn2c3ccc(Br)cc3c3cc(Br)ccc32)c1`, the outcome in test [2] was inactive. The Potency entry (in test [10]; in test [5]; in test [6]; in test [8]; in [9]; in the test with C33A) was “inactive” each time. Moreover, the Potency entry in the test with CASKI, in the test with Es-2, in the test with Hek293T, in the test with JEG-3 and in the test on Tov112D was “inactive” throughout.
Regarding `C=C1C(=O)O[C@@H]2[C@H]1[C@H](O)C[C@]1(C)[C@@H](O)CC=C(C)[C@@H]21`, the Potency entry in [1], in test [5], in test [6], in test [7], in [8] and in [9] was “inactive” in each case. For the same compound, the Potency entry in the test on C33A, in the test with CASKI, in the test with Es-2, in the test with HeLa, in the test with Hek293T and in the test with JEG-3 was “inactive” throughout. In addition, the Potency entry in the test on OV90 and with Tov112D was “inactive” in each case. The Potency in test [3] is 11.5 µM (active); in [4] it was 7.28 µM (active).
